D2 PAM-1 = potentiates the human D2 dopamine receptor allosterically; DiscoveRx D2 beta-arrestin cells, luminescence, 90 min; 100% = 57 uM dopamine signal; potentiation, % (test concentration not listed); hit rate 0.23% among 360,000; AID 624464; in the data active = potentiation above about 50%; inconclusive = mostly about 30% to 49%
Target sequence (P14416 whole entry, looked up): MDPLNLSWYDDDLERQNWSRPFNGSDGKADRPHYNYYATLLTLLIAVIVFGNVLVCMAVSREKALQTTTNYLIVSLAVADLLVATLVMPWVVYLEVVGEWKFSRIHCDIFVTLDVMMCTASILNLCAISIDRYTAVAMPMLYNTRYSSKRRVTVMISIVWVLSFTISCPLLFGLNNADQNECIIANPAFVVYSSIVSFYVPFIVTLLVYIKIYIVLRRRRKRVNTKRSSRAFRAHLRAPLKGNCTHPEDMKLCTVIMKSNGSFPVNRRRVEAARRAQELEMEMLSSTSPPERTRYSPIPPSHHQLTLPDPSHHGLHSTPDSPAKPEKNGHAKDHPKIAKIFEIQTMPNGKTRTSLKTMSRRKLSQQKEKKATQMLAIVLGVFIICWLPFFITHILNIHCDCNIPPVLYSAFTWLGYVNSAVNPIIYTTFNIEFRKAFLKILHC
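PathHunter beta-arrestin assay in DiscoveRx D2 cells. Compounds were added with an EC20 of dopamine (50 nM final) for 90 min at 37 deg C. Luminescence was read 1 h after detection reagent, with 57 uM dopamine as the EC100 control.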
D2 ag-1 = agonists of human D2 dopamine receptor (beta-arrestin); DiscoveRx PathHunter D2 beta-arrestin, luminescence, 90 min; 100% = 57 uM dopamine signal; activation, % (no concentration beside the values); hit rate 0.084% among 360,000; in the data active = activation above about 40%; inconclusive = between about 15% and that limit
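Agonist mode: compounds alone added to overnight-plated D2 PathHunter cells for 90 min at 37 C, with 57 uM final dopamine (EC100) defining full response. Beta-arrestin recruitment detected by chemiluminescent reagent, read after 1 h at ambient temperature.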
D2 ag-2 = D2 dopamine receptor (human) agonism | hit rate 0.53% among 340,000 | HEK293 T-REx D2 cells, calcium flux agonist mode | activation, % at 2 µM | AID 485358 | P14416;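 active = activation over 3 SD above normal in the single-dose calcium agonist read, cut at about 30% in these data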; note: 0% is about no effect
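Agonism is scored from calcium flux in a force-coupled, inducible HEK293 cell line expressing D2, read kinetically for 180 s after compound addition against dopamine controls.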
D2 antag = antagonists of human D2 dopamine receptor | P14416 | HEK293 TREx D2 cells, calcium flux, dopamine EC80 | inhibition, % at 10 µM | hit rate 2% among 340,000; in the data active = inhibition above about 30%; inactive = below that, where a call was filed; note: 0% is about no effect
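Tetracycline-induced HEK293 TREx cells expressing D2 receptor forced-coupled to calcium signalling, loaded with no-wash calcium dye. Compounds added and calcium flux read 180 s, then dopamine added at EC80 and read a further 180 s.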
D2 PAM-2 = D2 dopamine receptor (human) potentiation | P14416 | HEK293 T-REx D2, calcium flux, EC20 dopamine potentiation | potentiation, % at 10 µM | hit rate 0.34% among 340,000 | AID 485347;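 active = potentiation over 3 SD above the plate norm, cut at about 30% in these data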; note: 0% is about no effect
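Primary screen. Calcium kinetics in induced HEK293 T-REx D2 cells: compound pre-addition 180 s, EC20 dopamine, 180 s more.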
* = called active by the depositor; ? = inconclusive; . = no result shown. Compounds with a hit are over-represented: about 2.4% of the library has one in this group of screens.

SMILES | D2 PAM-1 | D2 ag-1 | D2 ag-2 | D2 antag | D2 PAM-2
O=C(c1ccc2c(=O)n(CCc3ccccc3)c(=O)[nH]c2c1)N1CCN(c2ccccc2)CC1 | -1.4 | -3.0 | 3.6 | -4.3 | 30.0*
COc1ccc(N2C(=O)C(CC(=O)Nc3ccccc3)N(Cc3ccc4c(c3)OCO4)C2=O)cc1 (stereo not drawn) | -11.7 | 3.5 | 0.4 | 43.0* | 13.4
O=C(Nc1ccc(Cc2ccncc2)cc1)C1CCC(N2C(=O)C3CCCCC3C2=O)CC1 (stereo not drawn) | -0.1 | -1.2 | -0.8 | -4.7 | -9.2
CC(C)(C)c1ccc(C(=O)Nc2c3c(nn2C(C)(C)C)CS(=O)(=O)C3)cc1 | -4.4 | -3.2 | 1.1 | -3.3 | -9.1
Cc1ccc(NC(=O)C(C)N2CCCC2)cc1Cl (stereo not drawn) | -6.5 | 0.8 | 0.2 | 33.1* | -19.0
Cc1cccc(NS(=O)(=O)c2ccc3c(c2)CCN3C(=O)C2CC2)c1C | . | . | -0.4 | . | -0.3
Cc1ccc(OCCN2CCOCC2)cc1C | -13.4 | -0.5 | -0.3 | -10.3 | -3.4
CCOC(=O)c1noc2nc(C)n(CC(=O)Nc3ccc(OC)c(Cl)c3)c(=O)c12 | . | . | 0.4 | . | 2.0
OC1(c2cccs2)CN(c2ccc(Br)cc2)C2=[N+]1CCCS2 (stereo not drawn) | -17.3 | -3.6 | 6.0 | 2.3 | -19.1
COC(=O)[C@@H](Cc1c[nH]c2ccccc12)NCc1cccc(B(O)O)c1 | -6.3 | 0.8 | . | . | .
Cc1ccc(C2C3=C(CC(C)(C)CC3=O)Nc3n[nH]c(C)c32)cc1 (stereo not drawn) | -6.7 | -0.2 | 0.3 | -33.3 | 12.8
CNC(=O)c1ccc(-c2sc3nc(N4CCOCC4)c4c(c3c2N)CC(C)(C)OC4)o1 | 5.4 | -1.3 | -1.2 | 40.6* | -1.9
CCN(CC)C(=O)N1CCN(Cc2ccc3c(c2)OCO3)CC1 | -3.7 | -1.6 | 33.1* | -16.3 | -10.4
Cc1cc(C)cc(NC(=O)NCc2noc3ccccc23)c1 | . | . | -0.2 | . | -10.0
Cc1cc2c(OCC(O)CNC3CCCCC3)cccc2[nH]1 (stereo not drawn) | -11.5 | -3.2 | 25.3 | 60.2* | -34.4
COc1ccccc1N(CC(O)Cn1ccnc1C)S(=O)(=O)c1ccc(C)cc1 (stereo not drawn) | -7.2 | -2.8 | 0.2 | 67.2* | -19.8
Cc1nn(-c2ccc(Cl)cc2)c(N)c1C(O)(CSc1nccn1C)C(F)(F)F (stereo not drawn) | -4.3 | 0.7 | 0.5 | 9.2 | 6.0
CCN(CC)CC(=O)Nc1cc(N(C)C)nc2ccccc12 | -7.2 | -1.8 | -0.3 | 1.3 | -12.7
COc1cc(CNCc2cc(OC)c(OC)c(OC)c2)cc(OC)c1 | -3.1 | -0.7 | -0.4 | 30.1* | 2.2
Cc1ccc(NC2CCCN(C(=O)c3cccnc3)C2)cc1C (stereo not drawn) | -4.4 | 3.0 | -0.5 | 35.6* | 14.2
O=C(NCC1CCCO1)c1ccc(NC(=O)c2cccc(Br)c2)cc1 (stereo not drawn) | 93.5* | 6.5 | . | . | .
COc1ccc(CC(=O)Nc2sc3c(c2C(N)=O)CCCC3)cc1OC | 4.8 | 5.8 | 0.1 | 3.1 | 1.9
Cc1ccc(-c2nnc(N(C)C(=O)c3cccnc3)s2)cn1 | 22.9 | -1.3 | -1.3 | 16.1 | 5.7
Cc1ccc(NC(=O)Cc2ncc(C(F)(F)F)cc2Cl)cc1Cl | -17.4 | -1.2 | -0.2 | 43.9* | -7.4
O=C(Nc1ccc(Cl)c(C(F)(F)F)c1)N1CCCC(O)C1 (stereo not drawn) | -26.0 | -0.5 | 0.5 | 30.4* | 3.9
SMILES | D2 PAM-1 | D2 ag-1 | D2 ag-2 | D2 antag | D2 PAM-2
Cc1oc2ccc(O)cc2c1C(=O)c1ccc([N+](=O)[O-])cc1 | 53.6* | 7.3 | 0.0 | -3.2 | 0.8
O=C(CSc1ncccn1)NCc1ccc(Cl)cc1 | -2.2 | -3.0 | -0.4 | 35.8* | -2.7
CC(=O)N1c2ccc(S(=O)(=O)N(C)CC(=O)NCc3ccccc3)cc2CC1C (stereo not drawn) | -12.4 | -9.3 | 0.0 | 0.9 | 8.6
Clc1ccc(-c2cn3c(n2)SCC3)cc1 | -5.0 | -5.2 | 0.5 | -12.5 | -7.8
CC(C)NC(=O)C1CCN(c2nc3ccccc3nc2C(F)(F)F)CC1 | . | . | 0.2 | . | 4.2
COc1cc2[nH]c(C(=O)NCCc3ccccc3)cc2c(OC)c1OC | -24.4 | -1.4 | -0.5 | 79.1* | -13.6
CCn1cc(C(=O)N[C@@H](C)C(=O)OC)c(=O)c2cc3c(cc21)OCO3 | -2.7 | -4.1 | 0.9 | 44.4* | -3.9
CCc1ccc(CNC(=O)c2ccc(CS(=O)(=O)Cc3cccc(C)c3)o2)cc1 | . | . | 0.4 | . | .
O=C(c1ccc2c(c1)N(Cc1c(F)cccc1Cl)C(=O)c1ccccc1S2)N1CCCC1 | . | . | 4.3 | . | 11.5
O=C(CCC1N=C2c3ccccc3N=C(SCc3cccc(F)c3)N2C1=O)NC1CCCCC1 (stereo not drawn) | . | . | -0.1 | . | 14.0
O=C(CCS(=O)(=O)c1cccc2nsnc12)N1CCN(C(=O)c2ccco2)CC1 | -9.7 | -6.7 | 0.0 | 11.4 | -6.0
Cc1cc(=O)[nH]c(N/N=C/c2ccc(-c3ccc(F)cc3)o2)n1 | -5.8 | -3.8 | -0.6 | 48.3* | -8.6
O=C(Nc1ccc(F)cc1)C(c1ccccc1)N1CCN(S(=O)(=O)c2ccc3ccccc3c2)CC1 (stereo not drawn) | -10.1 | 0.6 | 1.1 | 36.9* | -2.5
N#C/C(=C\c1c(N2CCOCC2)nc2ccccn2c1=O)C(=O)NC1CCS(=O)(=O)C1 (stereo not drawn) | -8.5 | -2.7 | -0.7 | 38.1* | 12.1
COC(=O)Nc1nnc(/C=C/c2ccc(OC)cc2)s1 | 9.4 | 3.1 | 1.6 | 30.7* | 0.6
O=C(CNC(=O)N1CC(=O)Nc2ccccc21)Nc1ccc(Cl)cc1Cl | -9.0 | -2.6 | . | . | .
COc1ccccc1CNC(=O)C1CCN(c2nc3ccc(Cl)cc3[nH]2)CC1 | . | . | -1.0 | . | 17.9
Cc1c(C(=O)N2CCN(CCc3ccccn3)CC2)oc2ccc(F)cc12 | -18.9 | -0.5 | -0.3 | 2.4 | 3.3
CCOc1ccc(C(N)=O)cc1OC | -23.2 | -3.4 | 1.0 | 13.1 | 58.4*
N#C/C(=C/c1ccc(N2CCCCC2)o1)C(=O)Nc1ccc(Cl)cc1 | -14.0 | -0.4 | 110.4* | 61.9* | -29.0
COc1ccc(-c2csc(NC(=O)CN3C(=O)NC4(CCCC4)C3=O)n2)cc1 | 1.9 | 0.6 | 0.0 | 38.3* | -14.5
COc1ccc(C(=O)NCc2cccnc2)cc1Br | -6.7 | -1.8 | 0.6 | -2.0 | -4.8
Cc1sc2ncnc(N3CCN(CCOc4ccc(Cl)cc4)CC3)c2c1C | -4.1 | 1.8 | -1.4 | 35.5* | -11.6
CN(C)C(=O)c1ccc2c(c1[N+](=O)[O-])C(=O)c1ccccc1C2=O | 68.3* | ? | . | . | .
CCOC(CNC(=O)Cn1nc(Cc2ccncc2)c2ccccc2c1=O)OCC | 2.5 | 1.2 | 0.4 | -4.8 | 9.5
COc1ccc(-c2csc(C)n2)cc1Br | -1.0 | 3.6 | 2.8 | 36.4* | -12.4
CC(=O)Nc1cccc(C(=O)/C=C/c2ccc(/C=C/C(=O)c3cccc(NC(C)=O)c3)cc2)c1 | . | . | 0.7 | 0.0 | -4.1
COc1cc(C(=O)Nc2ccc(C)cc2)c2ccccc2n1 | -1.5 | 1.5 | -0.2 | 1.9 | 3.7
Cc1ccc(N2CC(C(=O)OCc3ccc([N+](=O)[O-])cc3)CC2=O)cc1 (stereo not drawn) | -2.5 | -1.4 | 0.5 | -16.5 | 30.6*
CCn1c(=NC(=O)c2ccc3c(c2)OCCO3)sc2c(C)ccc(OC)c21 | . | . | . | . | 11.5

Screening results: PubChem, National Center for Advancing Translational Sciences (NCATS)
